TSHR ag = agonists of human thyroid stimulating hormone receptor; HEK293-CNG-TSHR cells (CNG channel as cAMP sensor), membrane potential dye, cAMP; 0.48% of 73,000 active; Potency, µM (series often up to 57.1 µM), without a hit: top-dose activation, most hits filed as activators; active means well fitted activation curve with a large enough effect in the main read-out, with a control signal flat, not every such curve was filed as active; inconclusive means small, poorly fitted or top-dose-only effect, or a change in a side signal; inactive means no such curve, though single readings can be large or run the other way; % of control where 0% means no effect;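 further: the control signal comes from parental cells without the receptor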
Target sequence (P16473 whole entry, looked up): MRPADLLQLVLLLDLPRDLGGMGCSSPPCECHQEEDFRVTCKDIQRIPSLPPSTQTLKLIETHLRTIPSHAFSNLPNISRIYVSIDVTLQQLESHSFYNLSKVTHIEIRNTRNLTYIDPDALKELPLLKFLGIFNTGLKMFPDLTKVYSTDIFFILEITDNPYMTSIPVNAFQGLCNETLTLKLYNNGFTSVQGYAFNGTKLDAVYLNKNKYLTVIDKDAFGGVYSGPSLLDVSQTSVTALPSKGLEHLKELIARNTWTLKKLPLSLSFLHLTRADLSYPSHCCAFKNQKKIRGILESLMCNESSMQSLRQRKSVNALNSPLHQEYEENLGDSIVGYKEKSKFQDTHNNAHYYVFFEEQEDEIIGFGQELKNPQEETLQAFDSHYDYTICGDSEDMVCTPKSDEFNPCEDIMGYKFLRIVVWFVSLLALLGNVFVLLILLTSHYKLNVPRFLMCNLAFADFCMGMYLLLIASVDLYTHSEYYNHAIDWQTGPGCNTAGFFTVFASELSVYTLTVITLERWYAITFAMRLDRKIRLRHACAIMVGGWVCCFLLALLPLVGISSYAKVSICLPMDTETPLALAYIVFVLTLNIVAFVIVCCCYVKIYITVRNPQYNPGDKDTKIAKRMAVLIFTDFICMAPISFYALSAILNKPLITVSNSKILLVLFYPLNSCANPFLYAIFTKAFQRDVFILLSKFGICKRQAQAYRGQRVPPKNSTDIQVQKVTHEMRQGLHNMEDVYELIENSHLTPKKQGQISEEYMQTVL
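HEK 293 cells stably expressing TSHR and a modified CNG channel, with CNG-only parental cells as counterscreen, were preloaded 60 min at room temperature with membrane potential dye containing 100 uM RO 20-1724. Compound exposure was 30 min, and depolarization was read as fluorescence at 590 nm.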
p53ts 32C kill = cytotoxicity in p53ts cells at permissive temperature. Potency, µM (series often up to 46.1 µM), without a hit: at the highest dose activity change, negative = cytotoxicity, most hits filed as cytotoxic. H1299-p53A138V at 32C, ATP luminescence viability, 24 h. 0.93% of 130,000 active;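 further: 0% = DMSO and -100% = full killing by reference compound; nearly all actives have a fitted effect of over 55% in size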
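ATP-content luminescence (ATPlite) read-out after 24 h compound exposure at 32C in H1299-p53A138V cells (600/well). Tested up to 46 uM. Normalized to DMSO (0%) and 100 uM tamoxifen (100% killing); Hill-fit AC50.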
HEK293 cAMP cs = raises cAMP in parental HEK293 cells, TSHR agonist counter-screen. parental HEK293 CNG cAMP sensor, membrane potential fluorescence. Potency, µM (series often up to 57.1 µM), for inactives: at the highest dose activation, most hits filed as activators. 2.5% of 73,000 active. AID 938; further: % of control where 0% means no effect; nearly all actives have a fitted effect of over 55% in size
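Counterscreen for endogenous-receptor signalling: CNG-channel HEK 293 cells report cAMP rise by membrane depolarization. After 60 min dye equilibration with 100 uM RO 20-1724, compounds incubated 30 min before bottom-read fluorescence at 590 nm.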
Imprint erasure = inducers of genomic imprint erasure in mouse ES cells; mouse ES Peg3-LacZ reporter, beta-gal luminescence, 40 h; Potency, µM (series often up to 60.7 µM), for inactives: at the top dose activity change, positive = activation, hits mostly activators; 0.02% of 110,000 active; AID 1948
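Readout: BetaGlo luminescence (5 min, room temp) for LacZ from the normally silent maternal Peg3 allele in female Peg3LacZ-Neo ES cells. Cells 300/well, 40 h, 37C, 5% CO2. Data normalized per plate to negative controls.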
IkB signaling = suppresses IkB signaling in ABC-DLBCL reporter cells; ABC-DLBCL IkBa-CBG/CBR dual luciferase ratio, 4 h; response scale: scaled: untreated 0%, proteasome inhibitor 100%; Potency, µM (series often up to 57.1 µM), inactives show top-dose IkBa stabilization activation; 0.04% of 110,000 active; AID 445; active means well fitted curve in the direction sought with a large enough effect in the signal ratio, not every such curve was filed as active; inconclusive means small, poorly fitted or top-dose-only effect, or a change in a side signal; the % refers to the signal ratio;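 further: the direction sought is a rising ratio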
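Curves were fitted separately to fusion (green), unfused (red) and ratio luminescence, then classed by r2, magnitude and activity. Cells: OCI-Ly3, 4 h compound plus doxycycline at 37C; 10 uM MG-132 defined full response.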
p53ts 39C tox = kills p53ts cells at the nonpermissive temperature; Potency, µM (top dose mostly 46.1 µM), inactives show top-dose activity change, negative = cell killing, hits mostly cytotoxic; AID 902; 1.5% of 130,000 active; H1299-p53A138V viability at 39C, ATP luminescence, 24 h; further: on the % scale 0 is the no-effect control and ±100 the full control effect; nearly all actives have a fitted effect of over 55% in size
The depositor's hits bear a star; ? = inconclusive; . = not tested or not shown; [ ] = dose if it differs, or a comment. Only some compounds are listed: those with a hit (about 3.1% of all), similar ones and a draw of the others. Unless noted, the call rests on the fitted dose curve; in most records, active means well fitted curve in the direction sought with a large enough effect; inconclusive means small, poorly fitted or top-dose-only effect, or another doubt; inactive means no such curve, though single readings can be large; an effect the other way counts as inactive or inconclusive. Potency means the concentration at half of the fitted maximal effect.

SMILES	TSHR ag	p53ts 32C kill	HEK293 cAMP cs	Imprint erasure	IkB signaling	p53ts 39C tox
CCC(c1nnnn1Cc1ccco1)N(Cc1cc2cc(C)cc(C)c2[nH]c1=O)CC1CCCO1 (stereo not drawn)	?	-11%	20µM*	-10%	?	-6%
Cc1ccn2cc(C(=O)Nc3ccc4c(c3)OCCO4)nc2c1	4%	13µM*	6%	-32%	?	13µM*
CC(C)(C)C(=O)[C@H]([C@@H](c1ccccc1)N1CCOCC1)N1CCOCC1	11%[11.4 µM]	-5%[9.22 µM]	25%[11.4 µM]	.	0%[11.4 µM]	-3%[9.22 µM]
CC(C)c1ccc2oc(-c3cccc(NC(=O)c4ccc5c(c4)OCCO5)c3)nc2c1	.	?	.	-11%[10.9 µM]	?	10µM*
COCn1c(-c2ccc(OC)cc2)nc2ccccc21	.	7.9µM*	.	.	.	11µM*
Cc1cc(C(=O)CSc2nnc(-c3cccs3)n2Cc2ccccc2)c(C)n1C	?	-2%	?	-14%	?	-7%
O=C(CC1N=C2c3ccccc3N=C(SCC(=O)Nc3ccccc3F)N2C1=O)NCc1ccc2c(c1)OCO2 (stereo not drawn)	.	14%	.	4%[10.9 µM]	?	-18%
Cc1oc(-c2cccc(Cl)c2)nc1CN1CCCC(C(=O)NCc2ccc(Cl)cc2)C1 (stereo not drawn)	.	-4%	.	-16%[10.9 µM]	?	?
COC(=O)c1ccc(C2C=C(c3ccc(Cl)cc3)Nc3nc4ccccc4n32)cc1 (stereo not drawn)	.	8.9µM*	.	-20%[10.9 µM]	?	11µM*
Nc1nonc1-c1nc2ccccc2n1Cc1ccc(Br)cc1	.	-7%	.	-10%[10.9 µM]	0%	-19%
O=c1oc2ccccc2n1CCn1c2ccccc2c2nc3ccccc3nc21	?	-12%	7.9µM*	2%	0%	-19%
C=C(C)Cn1c(=O)c2c(nc3n2CCN3c2ccc(F)cc2)n(C)c1=O	.	5%	.	-8%[10.9 µM]	?	-13%
CC(C)=CCCC(C)C1CC[C@@]2(C)C3=C(CC[C@@]12C)C1(C)CCC(O)C(C)(C)C1CC3 (stereo partly drawn)	.	-1%	.	-20%	.	2%
COc1ccc(Oc2nc(C)nc3c2oc2ccccc23)cc1	?	0%	25µM*	-8%	3%	-5%
CC1=C(C(=O)Nc2ccccc2)C(c2ccco2)C(C#N)=C(SCC(=O)OC(C)C)N1 (stereo not drawn)	?	4%	20µM*	-16%	?	-5%
COc1ccc(NC(=O)Cn2nnc(-c3nc(-c4ccncc4)no3)c2N)cc1OC	.	-7%	.	11%[10.9 µM]	-1%	32%
Fc1ccc(-c2nnc(Cc3nnc(-c4ccc(F)cc4)o3)o2)cc1	.	5%	13%	7%	4%	-2%
Cc1cc(C)nc(SCNC(=O)c2ccc(F)cc2)n1	-6%	5%	-3%	-12%	1%	2%
CC(=O)Oc1c(S(=O)(=O)c2ccc(C)cc2)c(C)nn1C(C)(C)C	6%	-5%	10%	-14%	?	5%
CCCNC(=O)c1ccc2c(c1)nc1n2CCCCC1	.	13µM*	.	-48%[10.9 µM]	?	6.3µM*
O=c1c2ccccc2cnn1-c1nc2ccccc2s1	-11%	0.79µM*	7%	-24%	?	1µM*
CCCCOc1ccc(C(=O)N/C(=C\c2ccc(Br)cc2)C(=O)NC2CCCCC2)cc1	.	11%	.	-15%[10.9 µM]	?	10%
Cc1cc(C)cc(NC(=O)CSc2oc(-c3ccco3)nc2S(=O)(=O)c2ccccc2)c1	.	13%	.	-9%[10.9 µM]	?	21%
CN(C)c1ccc(NC(=O)CN2CCN(CC(=O)Nc3ccc(Br)cc3)CC2)cc1	.	-3%	.	-15%[10.9 µM]	2%	-34%
CCOC(=O)c1oc2ccccc2c1CSc1nnnn1-c1ccc(OC)cc1	?	-3%	16µM*	-7%	0%	-7%
SMILES	TSHR ag	p53ts 32C kill	HEK293 cAMP cs	Imprint erasure	IkB signaling	p53ts 39C tox
O=S(=O)(Nc1cccc(-c2ccc(N3CCCCCC3)nn2)c1)c1ccc(F)cc1	.	?	.	-9%[10.9 µM]	-1%	-35%
O=C(NCCCN1CCCCCC1)[C@@H](c1ccccc1)C1CCCCC1	?	11%	16µM*	-5%	1%	?
COc1ccccc1N1CCN(C(=O)c2cc3c(=O)n(C)c4ccccc4c3s2)CC1	.	3%	.	20%[10.9 µM]	?	8%
C[C@]12C=CC(=O)C=C1CC[C@@H]1[C@H]3C[C@@H](O)[C@](O)(C(=O)CO)[C@@]3(C)C[C@H](O)[C@]12F	-10%[25.6 µM]	1%[20.6 µM]	-2%[25.6 µM]	-2%[16.8 µM]	?	11%[20.6 µM]
CCOc1ccc2[nH]c(=O)c(C(c3nnnn3Cc3ccco3)N3CCC(C)CC3)cc2c1 (stereo not drawn)	?	1%	32µM*	6%	?	-3%
O=C(CSc1nc(-c2ccccc2)nc2c1CCCC2)N1CCOCC1	13µM*	-2%	23%	2%	1%	6%
Cc1ccc(CNC(=O)c2ccc(NC(=O)c3nsc4ccccc34)cc2)cc1	.	-8%	.	-8%[10.9 µM]	?	-21%
CCOc1ccc2[nH]c(=O)c(C(c3nnnn3C3CCCCC3)N3CCN(C)CC3)cc2c1 (stereo not drawn)	3%	-26%	8%	2%	0%	5%
Cc1ccc(C)c2[nH]c(=O)c(CN(CC3CCCO3)C(=O)NC3CCCCC3)cc12 (stereo not drawn)	?	7%	4µM*	6%	0%	10%
COc1ccc(CNc2cc(-c3ccccc3OC)ncn2)c(OC)c1	?	1%	?	-18%	1%[11.4 µM]	-11%
CCOc1sc2nc(C)n(CC(=O)Nc3cccc(C)c3)c(=O)c2c1C	.	-4%	.	3%[10.9 µM]	3%	17%
COC(=O)[C@@]1(Cc2ccc(OC)cc2)[C@H]2c3cc(C(=O)N4CCCC4)n(Cc4ccc(C)o4)c3C[C@H]2CN1C(=O)c1ccccc1	?	25%	3.2µM*	-16%	.	31%
CCC/C=C(\CCC)C(NS(=O)(=O)c1cccc2cccnc12)c1ccc(-c2ccccc2)cc1 (stereo not drawn)	-1%	17%	-3%	8%	.	5%
O=C1C(Cl)=C(Nc2ccc(S(=O)(=O)Nc3ccccn3)cc2)C(=O)c2ccccc21	-2%[11.4 µM]	-1%[9.22 µM]	-3%[11.4 µM]	-35%[10.9 µM]	6.3µM*	2%[9.22 µM]
c1ccc(-c2noc(-c3ccc4ccccc4c3)n2)nc1	.	0.32µM*	24%	-91%	?	0.63µM*

From PubChem
